Consider 40 compounds from PubChem BioAssay (EPA / NIEHS).

The source made the active and inactive calls. How the source made its calls: active means hit-call score of the fitted dose curve at least 0.9, where 1 is the maximum; inactive means score below 0.9.

This assay can be described thus: ATG_TCF_b_cat_CIS: Attagene CIS-FACTORIAL HepG2 Assay for human T-Cell-Factor with beta-catenin (TCF/b-cat) (AID 2282965). The following applies: HepG2 TCF/beta-catenin cis-reporter transcription, actives raise or lower the signal. The method, then:
ATG_CIS is a cell-based, multiplexed-readout assay that uses HepG2, a human liver cell line, with measurements taken at 24 hours after chemical dosing in a 24-well plate.ATG_TCF_b_cat_CIS is one of 52 assay component(s) measured or calculated from the ATG_CIS assay. It is designed to make measurements of mRNA induction, a form of inducible reporter, as detected with fluorescence intensity signals by Reverse transcription polymerase chain reaction (RT-PCR) and Capillary electrophoresis technology.Data from the assay component ATG_TCF_b_cat_CIS was analyzed into 1 assay endpoint. This assay endpoint, ATG_TCF_b_cat_CIS, was analyzed with bidirectional fitting relative to DMSO as the negative control and baseline of activity. Using a type of inducible reporter, measures of mRNA for gain or loss-of-signal activity can be used to understand the reporter gene at the transcription factor-level as they relate to the gene TCF7 and TCF7L2 and LEF1 and TCF7L1. Furthermore, this assay endpoint can be referred to as a primary readout, because this assay has produced multiple assay endpoints where this one serves a reporter gene function. To generalize the intended target to other relatable targets, this assay endpoint is annotated to the dna binding intended target family, where the subfamily is HMG box protein.
Human liver HepG2 cells are transiently transfected with multiple reporter transcription units (MRTUs) in 6-well plates using FuGene 6 reagent (Roche; 3 ml FuGene/1 mg DNA). The MRTU constructs are regulated by a cis-regulating element (promoter). […] A major difference between the CIS and TRANS system is that in CIS activities of endogenous TFs are measured, whereas the TRANS assay evaluates changes in activities of exogenous, chimeric NR-Gal4 proteins. […] At the end of 24 hour incubation, total RNA was isolated using TriZol reagent (Invitrogen). The isolated RNA is then reverse-transcribed using oligo(dT) primer and Mo-MLV reverse transcriptase (Invitrogen) with DNAse I (Ambion) treatment for 30 min. The one-tenth of the produced cDNA was amplified by PCR using Taq DNA polymerase (Invitrogen) and two reporter sequence-specific primers. The PCR products were fluorescently labeled by primer extension with 6-arboxyfluorescein (6-FAM) 5'-labeled reporter sequence-specific primer (2 min at 95 C, 20 s at 68 C and 10 min at 72 C) and these products were digested with 5U of HpaI (New England Biolabs) for 2h at 37 C. The fragments were purified using Qiaquick PCR columns (Qiagen), analyzed on an ABI 3130xL genetic analyzer (Applied Biosystems) with peak positions identified by using a set of X-rhodamine (ROX)-labeled MapMarker1000 molecular weight standards (BioVentures). The raw capillary electrophoresis data was processed using Attagraph software (Attagene).
On to `C=CC(Cl)CCl` (stereo not given), for which the outcome was inactive.

Turning to `O=C(NC(=O)c1c(F)cccc1F)Nc1cc(Cl)c(OC(F)(F)C(F)C(F)(F)F)cc1Cl` (stereo not given), the call was inactive.

In the case of `CN(C)CCN(C)C`, the compound was called inactive.

As to `Clc1cccc(Cl)c1`, the call was inactive.

As to `ClCCCCl`, the call was inactive.

Turning to `CCC(C)(C#N)N=NC(C)(C#N)CC` (stereo not given), the outcome was inactive.

For `CC(C)[N+](=O)[O-]`, the outcome was inactive.

One may read the AC50 as the midpoint of the concentration-response curve, whichever way the signal moves. Turning to `CC(c1ccccc1)(c1ccc(O)cc1)c1ccc(O)cc1`, the AC50 is 16.9 µM (active).

With `c1cc[c]([Sb]([c]2ccccc2)[c]2ccccc2)cc1`, the result was inactive.

For `CCOP(=S)(OCC)SCS(=O)(=O)C(C)(C)C`, the compound was called inactive.

As to `O=C(O)COc1ccc(Cl)cc1`, the compound was classed as inactive.

For `CCCCCCCCCCCCCCC(Br)C(=O)O` (stereo not given), the result was inactive.

As for `O=[N+]([O-])c1ccc(Cl)c([N+](=O)[O-])c1`, the compound was classed as inactive.

Regarding `CCOC(=O)CCN(SN(C)C(=O)Oc1cccc2c1OC(C)(C)C2)C(C)C`, the compound was called inactive.

On to `COC(F)(C(F)(F)C(F)(F)F)C(F)(C(F)(F)F)C(F)(F)F` (stereo not given), for which the compound was classed as inactive.

For `O=C(N[C@H]1CN2CCC1CC2)c1ccc2c(c1)OCCO2`, the call was inactive.

`CCCCCCCCCCCCCl`: the result was inactive.

Regarding `O=NN1CCCCCC1`, the result was inactive.

`CC(C)C(C)(N)C#N` (stereo not given): the call was inactive.

Regarding `NC(=O)c1ccc(N)nc1`, the compound was classed as inactive.

Consider `CCN(CC)C(=O)C(Cl)=C(C)OP(=O)(OC)OC`, for which the call was inactive.

In the case of `Clc1cnc(Oc2ccc(Oc3ncc(Cl)cc3Cl)cc2)c(Cl)c1`, the call was inactive.

`CCCCOC(C)=O`: the call was inactive.

With `C=C(C)[C@@H]1CC=C(C=O)CC1`, the compound was called inactive.

For `CC(C)(C)c1cc([N+](=O)[O-])cc(C(C)(C)C)c1O`, the result was inactive.

As for `Cc1cccc(N=Nc2ccc(N(C)C)cc2)c1`, the outcome was inactive.

On to `ClCc1ccccc1Cl`, for which the outcome was inactive.

As to `O=[N+]([O-])c1ccccc1O`, the result was inactive.

As for `O=S1OC[C@@H]2[C@H](CO1)[C@]1(Cl)C(Cl)=C(Cl)[C@@]2(Cl)C1(Cl)Cl` (stereo not given in full), the result was inactive.

Consider `O=S(=O)(Oc1ccc(Cl)cc1)c1ccc(Cl)cc1`, for which the call was inactive.

On to `Oc1cccc(-c2ccccc2)c1`, for which the outcome was inactive.

For `CCOC(=O)Cc1ccccc1`, the outcome was inactive.

`CC1(C)[C@H](/C=C2\CCSC2=O)[C@@H]1C(=O)OCc1coc(Cc2ccccc2)c1`: the compound was classed as inactive.

In the case of `C1CCC(C2CCCCC2)CC1`, the call was inactive.

Take `Oc1ccc(Cc2ccc(O)cc2)cc1`: the outcome was inactive.

As for `O=c1nc(O)n(Cl)c(=O)n1Cl`, the compound was classed as inactive.

Turning to `C=CC(=O)OCC(COC(=O)C=C)(COC(=O)C=C)COC(=O)C=C`, the AC50 is 8.6 µM (active).

As to `CCCCC(CC)COC(=O)Cl` (stereo not given), the compound was classed as inactive.

Consider `Cc1cc(Cl)ccc1OC(C)C(=O)O` (stereo not given), for which the compound was classed as inactive.

Turning to `CC(C)CP(=S)(S)CC(C)C`, the compound was called inactive.
